In article PMC7862700, “An all-to-all approach to the identification of sequence-specific readers for epigenetic DNA modifications on cytosine”:

Columns and labels:
Experiment in all cases: DAPPL (digital affinity profiling via proximity ligation, sequencing); 10 mM Tris-HCl pH 7.5, 50 mM NaCl, 1 mM DTT, 4% glycerol, room temperature, 30 min; GST-TFs on glutathione beads, 16-mer random dsDNA library, 0.1% formaldehyde crosslink after washing; high values mean tight binding
Conditions in all cases: protein: recombinant; tags: N-terminal GST; dsDNA, one strand shown
[1] = biological target: T1, FLI1 (Homo sapiens, UniProt Q01543 1-452)
T1 sequence: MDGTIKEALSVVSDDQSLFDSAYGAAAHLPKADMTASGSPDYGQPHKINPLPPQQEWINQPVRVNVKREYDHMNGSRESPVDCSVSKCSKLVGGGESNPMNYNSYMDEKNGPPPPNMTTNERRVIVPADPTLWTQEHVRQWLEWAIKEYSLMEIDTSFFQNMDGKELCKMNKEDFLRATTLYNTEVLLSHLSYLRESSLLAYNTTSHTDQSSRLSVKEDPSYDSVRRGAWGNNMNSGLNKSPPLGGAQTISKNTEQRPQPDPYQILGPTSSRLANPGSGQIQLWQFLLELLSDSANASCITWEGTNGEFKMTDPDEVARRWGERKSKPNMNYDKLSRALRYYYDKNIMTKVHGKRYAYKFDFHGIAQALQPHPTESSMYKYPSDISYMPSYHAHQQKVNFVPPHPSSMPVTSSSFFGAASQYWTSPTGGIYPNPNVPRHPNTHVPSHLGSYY
Summary of the method: (§1)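 Human transcription factors were made in yeast as GST fusions, captured on glutathione beads and barcoded with DNA. With a tag-only sample included, the pool was incubated with 200 nmole of a random double-stranded 16-mer DNA library in Tris/NaCl/DTT/glycerol buffer at room temperature for 30 min, then crosslinked with 0.1% formaldehyde after washing, ligated by proximity, amplified and sequenced. For binding signal, each hexamer's read frequency for a factor is divided by its frequency for the tag-only sample.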

[2] = biological target: T2, ELK1 (Homo sapiens, UniProt P19419 1-428)
T2 sequence: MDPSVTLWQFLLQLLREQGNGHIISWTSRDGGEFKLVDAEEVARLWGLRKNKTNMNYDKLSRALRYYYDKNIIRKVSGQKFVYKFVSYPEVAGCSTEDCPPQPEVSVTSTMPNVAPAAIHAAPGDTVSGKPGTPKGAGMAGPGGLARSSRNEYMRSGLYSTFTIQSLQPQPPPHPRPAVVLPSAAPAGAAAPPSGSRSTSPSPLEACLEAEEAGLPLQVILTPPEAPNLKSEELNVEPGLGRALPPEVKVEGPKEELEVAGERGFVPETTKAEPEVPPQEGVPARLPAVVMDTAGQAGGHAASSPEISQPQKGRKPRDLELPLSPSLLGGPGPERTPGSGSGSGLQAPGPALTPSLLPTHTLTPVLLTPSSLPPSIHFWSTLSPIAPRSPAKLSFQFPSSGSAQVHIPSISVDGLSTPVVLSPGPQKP
Summary of the method: as §1

[3] = biological target: T3, GABPA (Homo sapiens, UniProt Q06546 1-454)
T3 sequence: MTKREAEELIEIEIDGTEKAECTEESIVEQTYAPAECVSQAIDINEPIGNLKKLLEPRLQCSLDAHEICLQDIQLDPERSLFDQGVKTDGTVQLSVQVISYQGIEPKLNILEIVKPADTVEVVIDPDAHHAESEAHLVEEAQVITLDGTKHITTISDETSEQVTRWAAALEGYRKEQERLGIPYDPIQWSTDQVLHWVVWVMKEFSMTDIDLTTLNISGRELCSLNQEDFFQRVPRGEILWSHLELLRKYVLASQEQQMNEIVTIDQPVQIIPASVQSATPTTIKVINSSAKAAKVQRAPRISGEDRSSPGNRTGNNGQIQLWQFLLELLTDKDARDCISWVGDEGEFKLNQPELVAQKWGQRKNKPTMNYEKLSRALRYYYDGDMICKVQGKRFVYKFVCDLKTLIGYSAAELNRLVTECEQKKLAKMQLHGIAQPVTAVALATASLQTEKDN
Summary of the method: as §1

[4] = biological target: T4, ERG (Homo sapiens, UniProt P11308 1-479)
T4 sequence: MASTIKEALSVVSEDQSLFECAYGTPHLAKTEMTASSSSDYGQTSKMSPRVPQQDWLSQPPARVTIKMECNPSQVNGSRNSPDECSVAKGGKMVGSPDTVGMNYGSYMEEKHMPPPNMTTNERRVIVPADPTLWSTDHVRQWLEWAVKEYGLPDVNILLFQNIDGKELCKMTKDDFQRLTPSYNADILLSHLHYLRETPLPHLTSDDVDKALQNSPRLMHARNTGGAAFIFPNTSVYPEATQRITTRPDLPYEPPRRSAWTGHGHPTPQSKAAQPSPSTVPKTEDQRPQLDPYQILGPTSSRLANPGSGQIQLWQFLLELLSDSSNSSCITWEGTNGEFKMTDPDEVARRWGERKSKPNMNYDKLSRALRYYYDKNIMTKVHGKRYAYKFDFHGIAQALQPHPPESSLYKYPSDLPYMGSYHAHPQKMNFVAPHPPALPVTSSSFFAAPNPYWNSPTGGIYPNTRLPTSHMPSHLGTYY
Summary of the method: as §1

[5] = biological target: ELF1 (Homo sapiens, UniProt P32519 1-619)
Chain of ELF1 (P32519 whole entry): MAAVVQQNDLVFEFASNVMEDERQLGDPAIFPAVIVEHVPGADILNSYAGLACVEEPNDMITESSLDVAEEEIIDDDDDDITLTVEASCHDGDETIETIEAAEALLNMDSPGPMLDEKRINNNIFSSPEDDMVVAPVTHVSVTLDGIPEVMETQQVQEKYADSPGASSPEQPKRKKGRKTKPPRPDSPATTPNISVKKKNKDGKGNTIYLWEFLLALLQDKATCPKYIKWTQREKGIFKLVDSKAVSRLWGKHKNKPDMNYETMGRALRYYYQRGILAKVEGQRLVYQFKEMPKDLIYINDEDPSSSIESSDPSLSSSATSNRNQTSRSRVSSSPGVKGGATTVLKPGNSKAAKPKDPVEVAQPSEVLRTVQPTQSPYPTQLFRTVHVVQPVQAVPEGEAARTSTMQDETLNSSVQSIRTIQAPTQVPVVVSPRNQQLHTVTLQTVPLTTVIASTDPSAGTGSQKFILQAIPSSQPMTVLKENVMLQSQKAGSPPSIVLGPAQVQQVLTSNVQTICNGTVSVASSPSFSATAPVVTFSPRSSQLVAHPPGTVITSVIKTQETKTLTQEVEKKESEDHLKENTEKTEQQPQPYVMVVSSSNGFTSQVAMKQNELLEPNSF
Summary of the method: as §1

[6] = biological target: T5, EHF (Homo sapiens, UniProt Q9NZC4 1-300)
T5 sequence: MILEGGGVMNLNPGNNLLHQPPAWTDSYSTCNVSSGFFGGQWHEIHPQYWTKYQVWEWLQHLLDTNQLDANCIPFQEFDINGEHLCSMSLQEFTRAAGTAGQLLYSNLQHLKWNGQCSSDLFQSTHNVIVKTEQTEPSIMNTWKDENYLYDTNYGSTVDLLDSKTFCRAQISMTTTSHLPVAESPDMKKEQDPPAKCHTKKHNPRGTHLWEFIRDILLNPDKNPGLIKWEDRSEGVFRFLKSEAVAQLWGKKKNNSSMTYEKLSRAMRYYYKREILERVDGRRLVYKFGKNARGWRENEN
Summary of the method: as §1

[7] = biological target: SPI1 (Homo sapiens, UniProt P17947 1-270)
Summary of the method: as §1

[8] = biological target: SPIB (Homo sapiens, UniProt Q01892 1-262)
Chain of SPIB (Q01892 whole entry): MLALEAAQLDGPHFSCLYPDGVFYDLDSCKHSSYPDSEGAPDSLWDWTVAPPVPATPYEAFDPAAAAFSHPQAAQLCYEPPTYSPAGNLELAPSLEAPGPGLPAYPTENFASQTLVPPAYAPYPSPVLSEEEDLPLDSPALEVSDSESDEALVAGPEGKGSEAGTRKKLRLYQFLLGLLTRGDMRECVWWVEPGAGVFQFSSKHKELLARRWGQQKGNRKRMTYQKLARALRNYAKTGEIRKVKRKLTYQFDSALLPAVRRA
Summary of the method: as §1

[9] = biological target: T6, ELK3 (Homo sapiens, UniProt P41970 1-407)
T6 sequence: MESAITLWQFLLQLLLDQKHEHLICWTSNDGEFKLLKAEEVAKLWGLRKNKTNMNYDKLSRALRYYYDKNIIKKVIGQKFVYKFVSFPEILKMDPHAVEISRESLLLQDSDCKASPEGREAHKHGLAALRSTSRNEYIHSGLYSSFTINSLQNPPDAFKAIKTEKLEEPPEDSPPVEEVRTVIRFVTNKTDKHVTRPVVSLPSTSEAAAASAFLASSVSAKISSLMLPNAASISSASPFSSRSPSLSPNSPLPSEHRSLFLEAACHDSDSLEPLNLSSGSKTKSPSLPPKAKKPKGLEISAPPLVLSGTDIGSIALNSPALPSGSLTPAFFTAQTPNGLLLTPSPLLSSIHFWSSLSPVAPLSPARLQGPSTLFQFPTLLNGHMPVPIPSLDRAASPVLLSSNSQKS
Summary of the method: as §1

Sequence	binding signal [1]	binding signal [2]	binding signal [3]	binding signal [4]	binding signal [5]	binding signal [6]	binding signal [7]	binding signal [8]	binding signal [9]
CTGCGA	1.25 fold enrichment (6-mer frequency, TF over GST control)	1.31 fold enrichment (6-mer frequency, TF over GST control)	1.34 fold enrichment (6-mer frequency, TF over GST control)	1.29 fold enrichment (6-mer frequency, TF over GST control)	1.32 fold enrichment (6-mer frequency, TF over GST control)	1.26 fold enrichment (6-mer frequency, TF over GST control)	1.33 fold enrichment (6-mer frequency, TF over GST control)	1.45 fold enrichment (6-mer frequency, TF over GST control)	1.19 fold enrichment (6-mer frequency, TF over GST control)
TCCGCA	2.2 fold enrichment (6-mer frequency, TF over GST control)	2.22 fold enrichment (6-mer frequency, TF over GST control)	2.07 fold enrichment (6-mer frequency, TF over GST control)	2.03 fold enrichment (6-mer frequency, TF over GST control)	2.01 fold enrichment (6-mer frequency, TF over GST control)	2.03 fold enrichment (6-mer frequency, TF over GST control)	2.85 fold enrichment (6-mer frequency, TF over GST control)	2.18 fold enrichment (6-mer frequency, TF over GST control)	2.24 fold enrichment (6-mer frequency, TF over GST control)
TTCTGA	1.37 fold enrichment (6-mer frequency, TF over GST control)	1.39 fold enrichment (6-mer frequency, TF over GST control)	1.27 fold enrichment (6-mer frequency, TF over GST control)	1.31 fold enrichment (6-mer frequency, TF over GST control)	1.27 fold enrichment (6-mer frequency, TF over GST control)	1.32 fold enrichment (6-mer frequency, TF over GST control)	1.21 fold enrichment (6-mer frequency, TF over GST control)	1.32 fold enrichment (6-mer frequency, TF over GST control)	1.38 fold enrichment (6-mer frequency, TF over GST control)
ACATAA	1.01 fold enrichment (6-mer frequency, TF over GST control)	1.09 fold enrichment (6-mer frequency, TF over GST control)	1.08 fold enrichment (6-mer frequency, TF over GST control)	1.17 fold enrichment (6-mer frequency, TF over GST control)	1.13 fold enrichment (6-mer frequency, TF over GST control)	1.1 fold enrichment (6-mer frequency, TF over GST control)	1.08 fold enrichment (6-mer frequency, TF over GST control)	1.1 fold enrichment (6-mer frequency, TF over GST control)	1.11 fold enrichment (6-mer frequency, TF over GST control)
GAATGT	1.14 fold enrichment (6-mer frequency, TF over GST control)	1.11 fold enrichment (6-mer frequency, TF over GST control)	1.12 fold enrichment (6-mer frequency, TF over GST control)	1.08 fold enrichment (6-mer frequency, TF over GST control)	1.03 fold enrichment (6-mer frequency, TF over GST control)	1.13 fold enrichment (6-mer frequency, TF over GST control)	1.07 fold enrichment (6-mer frequency, TF over GST control)	1.12 fold enrichment (6-mer frequency, TF over GST control)	1.06 fold enrichment (6-mer frequency, TF over GST control)
AAAACT	1.23 fold enrichment (6-mer frequency, TF over GST control)	1.16 fold enrichment (6-mer frequency, TF over GST control)	1.15 fold enrichment (6-mer frequency, TF over GST control)	1.17 fold enrichment (6-mer frequency, TF over GST control)	1.25 fold enrichment (6-mer frequency, TF over GST control)	1.24 fold enrichment (6-mer frequency, TF over GST control)	1.17 fold enrichment (6-mer frequency, TF over GST control)	1.23 fold enrichment (6-mer frequency, TF over GST control)	1.19 fold enrichment (6-mer frequency, TF over GST control)
TTAACA	1.18 fold enrichment (6-mer frequency, TF over GST control)	1.13 fold enrichment (6-mer frequency, TF over GST control)	1.15 fold enrichment (6-mer frequency, TF over GST control)	1.15 fold enrichment (6-mer frequency, TF over GST control)	1.17 fold enrichment (6-mer frequency, TF over GST control)	1.13 fold enrichment (6-mer frequency, TF over GST control)	1.15 fold enrichment (6-mer frequency, TF over GST control)	1.14 fold enrichment (6-mer frequency, TF over GST control)	1.19 fold enrichment (6-mer frequency, TF over GST control)
